# In PubChem BioAssay AID463173 (ICCB-Longwood Screening Facility, Harvard Medical School, 2010):
# About 4,300 (8.3%) of roughly 52,000 compounds were called active. The sample holds actives, similar compounds and a random draw of the others, so the mix is not that of the screen. Values without a mark were called inactive. Rule as the data show it: active = survival mostly below about 52% (no sharp cut-off); inactive = mostly above about 56%.
# Tested on: DeltatarO mutant
# Experiment: growth inhibition of S. aureus wild type versus tarO mutant, primary screen, teichoic acid synthesis inhibitors, RN4220, OD600 (AID 463173)
# Conditions: OD600, 18 h, stronger effect = lower value, screened at 18.75 µg/mL (by protocol)
row,Structure (SMILES),survival
1,CCOc1cccc2c1N[C@@H](c1ccc(C(=O)O)cc1)[C@H]1CC=C[C@@H]21,68%
2,Cc1nn(-c2ccc(N3CCCC3)nn2)c(C)c1CCC(=O)Nc1ccc(F)c(Cl)c1,68%
3,CCOc1ccccc1NC(=O)c1c(NC(=O)C(C)Oc2cccc(Cl)c2)sc2c1CCCCC2 (stereo unspecified),64%
4,Cc1nc2c(C(=O)N(C)Cc3ccccc3)c[nH]n2c(=O)c1Cc1ccc(Cl)cc1,88%
5,COc1ccc(-c2nc(SCC(=O)N3CCN(c4ccc(F)cc4)CC3)n[nH]2)cc1,88%
6,COc1ccc(-c2nc3c(c(SCC(=O)N4CCCCC4)n2)Cc2cc(C)ccc2O3)cc1,84%
7,COC(=O)c1cccc(CN2C(=O)SC(Nc3ccccc3C)C2=O)c1 (stereo unspecified),133%
8,COc1ccc(Cn2c(CCC(=O)NCc3ccc(Cl)cc3)nc3cccnc32)cc1,112%
9,CC(C)C12CN3CC(C(C)C)(CN(C1)C3c1ccc(OCc3ccccc3)cc1)C2=O (stereo unspecified),85%
10,CCOc1ccccc1C(=O)Nc1cc(-c2nc3cccnc3s2)ccc1C,37% (active)
11,Cc1ccc(-c2nc3c(C)cccn3c2Nc2ccccc2C)s1,0% (active)
12,CCCCOc1ccc(CNC(=O)c2ccc3c(c2)N(C)C(=O)C2CCCCN32)cc1 (stereo unspecified),74%
13,Cc1cc(C)cc(NC(=O)C2CCN(c3nc4ccccc4nc3C(F)(F)F)CC2)c1,93%
14,Cc1ccc(-c2csc(=Nc3ccccc3)n2Cc2ccc3c(c2)OCO3)cc1C,112%
15,Cn1c(=O)c2c(-c3ccccc3Br)n(Cc3ccccc3)cc2n(C)c1=O,88%
16,COc1ccc(OC)c(NC(=O)c2cc3c(=O)n4cccc(C)c4nc3n2C)c1,65%
17,O=C(NC1CC(=O)N(c2cccc(F)c2)C1)c1ccc(Br)o1 (stereo unspecified),101%
18,COc1ccc(N(CC(C)C)S(=O)(=O)c2nnc(NC(=O)c3cccs3)s2)cc1,42% (active)
19,COc1ccc(-c2nc(-c3cc4cc(Br)ccc4oc3=O)cs2)cc1,78%
20,CCSc1ncc(Cl)c(C(=O)Nc2ccc(S(=O)(=O)N3CCCCC3)cc2)n1,87%
21,CCOC(=O)c1[nH]c2c(c1Cc1ccccc1)C(=O)CC(c1ccccc1)C2 (stereo unspecified),64%
22,COc1ccccc1CNS(=O)(=O)c1cc(-c2cc(C)no2)ccc1C,102%
23,Cc1nn(-c2nc3ccccc3[nH]2)c(N)c1-c1ccccc1,2% (active)

row,Structure (SMILES),survival
1,Cc1nc(N2CCCC2)c2c(C(=O)N3CCN(c4cc(Cl)ccc4C)CC3)c(C)oc2n1,102%
2,CC(=O)N1CCc2c(sc3c2c(=O)n(-c2cccc(Cl)c2C)c(=O)n3Cc2ccccc2C)C1,61%
3,Fc1ccc(-c2cc(-c3nc(-c4cccc(Cl)c4)no3)[nH]n2)cc1,88%
4,COc1ccccc1NC(=O)C1=C(C)Nc2nnnn2C1c1cc(Br)c(O)c(OC)c1 (stereo unspecified),55% (active)
5,Cc1ccccc1Cc1c(C)nc2nc(SCC(=O)NC(C)c3ccccc3)nn2c1C (stereo unspecified),57% (active)
6,O=C(CN1C(=O)COc2ccc(S(=O)(=O)N3CCCCCC3)cc21)Nc1cccc(Cl)c1,60%
7,CCn1c(C(=O)NCc2ccccc2)cc2sc(Cl)cc21,34% (active)
8,Cc1ccc(NC(=O)c2ccc(CN3CC(=O)N4CCCCC4C3=O)cc2)cc1 (stereo unspecified),-5% (active)
9,CCOc1ccc(N2CC(NC(=O)c3ccc(S(=O)(=O)N4CCCCC4)cc3)CC2=O)cc1 (stereo unspecified),79%
10,COc1cc(/C=C(\C#N)c2nc3ccc(C)cc3[nH]2)ccc1OCc1ccc(C)cc1,59%
11,COc1ccc(NC(=O)CC2Nc3cccc4cccc(c34)NC2=O)cc1 (stereo unspecified),41% (active)
12,N/N=C1\C(=N/O)CCc2nonc21,95%
13,Cc1ccc(Cl)cc1N1CCN(C(=O)Cn2ncc3c4ccccc4n(C)c3c2=O)CC1,54%
14,CCOC(=O)c1c(-c2ccccc2)csc1NC(=O)c1nc(SCC)ncc1Cl,87%
15,CCOc1cc(CNCCSc2nnnn2C)cc(Cl)c1OCc1ccc(Cl)cc1,2% (active)
16,Cc1ccc2nc(NCc3ccccc3Cl)c3nnnn3c2c1,91%
17,COc1ccc(CCNC(=O)CCCn2c(=O)c3cccn3c3ccccc32)cc1OC,61%
18,O=C(c1cccs1)c1cn(CCOc2ccc(Cl)cc2)c2ccccc12,156%
19,COc1cccc(CNC(=O)C2CCN(c3nc4ccc(Cl)cc4[nH]3)CC2)c1,101%
20,Cc1ccc(C(=O)COC(=O)c2cc(-c3ccccc3)nc3ccccc23)cc1C,125%
21,Cc1ccc(C(=O)Nc2nc(-c3nnn(-c4cccc(Cl)c4C)c3C)ns2)cc1C,124%
22,Cc1cc(Nc2ccccc2F)n2nc(Cc3ccc(Cl)cc3)nc2n1,44% (active)
23,COc1ccc(N(Cc2cccs2)C(=O)COc2cc(C)c(Cl)c(C)c2)cc1,65%
